From PubChem BioAssay AID1159580 (chemical genetic matrix, 2015)
Several values for one entry are separate records, joined by “and”; a condition that tells them apart may be missing. Identical values can stand only once. About 2,000 (36%) of roughly 5,500 compounds were called active. About 18% were inconclusive and are not listed. No stated cut-off is given here; in the data, active means normalized growth mostly below about 0.91 (no sharp cut-off); inconclusive means no clear call, values can overlap the other calls; inactive means mostly above about 0.92. The list shows a part of the results.

Assay: chemical genetic growth profiling, strain panel (AID 1159580);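 further: tested at 20 µM; growth read once vehicle control cultures reached saturation at 30 °C; 1 = growth at the plate median or of vehicle wells; lower values mean less growth of the strain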
Details: S. cerevisiae deletion strains, growth OD

Measured: normalized growth

CCCc1nc2c(C)cc(-c3nc4ccccc4n3C)cc2n1Cc1ccc(-c2ccccc2C(=O)O)cc1
inactive: locus YAL013W, strain DEP1, hits give low values 1.01 | locus YAL021C, strain ccr4, hits give low values 1.02 | locus YAL026C, strain drs2, hits give low values 1 | locus YAL030W, strain snc1, hits give low values 1.01 | locus YBL061C, strain skt5, hits give low values 1.01 | locus YBR009C, strain hhf1, hits give low values 1.01 | locus YBR021W, strain FUR4, hits give low values 0.992 | locus YBR023C, strain chs3, hits give low values 1.01 | locus YBR171W, strain sec66, hits give low values 1.02 | locus YBR229C, strain ROT2, hits give low values 1 | locus YBR231C, strain swc5, hits give low values 1.02 | locus YBR279W, strain paf1, hits give low values 1.01 | locus YCL011C, strain gbp2, hits give low values 1.01 | locus YCL016C, strain dcc1, hits give low values 1 | locus YCL029C, strain bik1, hits give low values 1.01 | locus YCL069W, strain vba3, hits give low values 1.02 | locus YCR088W, strain abp1, hits give low values 1.02 | locus YDL005C, strain med2, hits give low values 1.02 | locus YDL035C, strain GPR1, hits give low values 0.98 | locus YDL040C, strain nat1, hits give low values 1.01 | locus YDL074C, strain BRE1, hits give low values 0.997 | locus YDL101C, strain DUN1, hits give low values 0.999 | locus YDL134C, strain PPH21, hits give low values 1 | locus YDL185W, strain tfp1, hits give low values 1.01 | locus YDL192W, strain arf1, hits give low values 1.02 | locus YDR001C, strain nth1, hits give low values 1.02 | locus YDR069C, strain doa4, hits give low values 1.03 | locus YDR101C, strain arx1, hits give low values 0.989 | locus YDR137W, strain rgp1, hits give low values 0.975 | locus YDR150W, strain NUM1, hits give low values 1.01 | locus YDR159W, strain sac3, hits give low values 0.978 | locus YDR162C, strain NBP2, hits give low values 1.01 | locus YDR195W, strain ref2 1.06 | locus YDR297W, strain sur2, hits give low values 1.01 | locus YDR318W, strain mcm21, hits give low values 1 | locus YDR334W, strain swr1, hits give low values 1.02 | locus YDR335W, strain msn5, hits give low values 1.03 | locus YDR388W, hits give low values 1.02 | locus YDR392W, strain spt3, hits give low values 0.829 | locus YDR502C, strain sam2, hits give low values 1 | locus YEL003W, strain gim4, hits give low values 1.02 | locus YEL037C, strain rad23, hits give low values 1.02 | locus YEL061C, strain CIN8 (second series), hits give low values 1.02 | locus YEL061C, strain CIN8, hits give low values 1.01 | locus YER015W, strain faa2, hits give low values 1.01 | locus YER016W, strain bim1, hits give low values 1.01 | locus YER110C, hits give low values 1.02 | locus YER111C, strain swi4, hits give low values 1.01 | locus YER155C, strain BEM2 (second series), hits give low values 0.926 | locus YER155C, strain BEM2, hits give low values 1 | locus YER167W, strain BCK2, hits give low values 0.998 | locus YFR010W, strain ubp6, hits give low values 1.03 | locus YGL078C, strain dbp3, hits give low values 1.01 | locus YGL086W, strain mad1, hits give low values 0.988 | locus YGL167C, strain pmr1, hits give low values 1.02 | locus YGL173C, strain kem1, hits give low values 1.01 | locus YGL227W, strain vid30, hits give low values 1.01 | locus YGL240W, strain doc1, hits give low values 1.01 | locus YGL248W, strain PDE1, hits give low values 0.994 | locus YGL253W, strain hxk2, hits give low values 1.03 | locus YGR078C, strain PAC10, hits give low values 0.997 | locus YGR135W, strain pre9, hits give low values 1.04 | locus YGR229C, strain SMI1, hits give low values 1.01 | locus YGR252W, strain gcn5, hits give low values 0.994 | locus YHR013C, strain ard1, hits give low values 1.04 | locus YHR027C, strain rpn1, hits give low values 1.01 | locus YHR030C, strain SLT2, hits give low values 1 and 0.973 | locus YHR079C, strain IRE1 (second series), hits give low values 0.997 | locus YHR079C, strain IRE1, hits give low values 0.967 | locus YHR094C, strain hxt1, hits give low values 1.01 | locus YHR129C, strain ARP1, hits give low values 0.996 | locus YHR142W, strain chs7, hits give low values 1.03 | locus YHR200W, strain rpn10, hits give low values 1 | locus YIL066C, strain RNR3, hits give low values 0.997 | locus YIL073C, strain SPO22, hits give low values 1.08 | locus YIL125W, strain kgd1, hits give low values 1 | locus YIR030C, strain dcg1, hits give low values 1.01 | locus YJL092W, strain hpr5, hits give low values 1.01 | locus YJL095W, strain BCK1 (second series), hits give low values 1 | locus YJL095W, strain BCK1, hits give low values 0.989 and 0.986 | locus YJL115W, strain asf1, hits give low values 1.01 | locus YJL129C, strain trk1, hits give low values 0.956 | locus YJL134W, strain LCB3, hits give low values 1 | locus YJL154C, strain vps35, hits give low values 1.01 | locus YJL164C, strain tpk1, hits give low values 1 | locus YJL166W, strain qcr8, hits give low values 1.01 | locus YJL168C, strain set2, hits give low values 1 | locus YJL187C, strain SWE1 (second series), hits give low values 0.995 | locus YJL187C, strain SWE1, hits give low values 1.01
